nsP2pro inh = CHIKV nsP2 protease inhibition, primary qHTS; FRET peptide cleavage, nsP2pro, fluorescence 1 h; Q8JUX6; 1.1% of 31,000 active; AID 1964107; Potency, µM (top dose mostly 24.9 µM), inactives show top-dose activity change, negative = inhibition, actives largely listed as inhibitors; also: nearly all actives have a fitted effect of over 60% in size
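Recombinant nsP2pro (150 nM) was preincubated with compound 15 min at room temperature in 10 mM Tris-HCl pH 8.0, 0.01% Tween 20. Peptide 2 FRET substrate (2.5 uM) was then added and fluorescence read after 1 h. Seven-point series, up to 25 uM.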
CHIKV nsP2 cell = cell-based CHIKV nsP2 protease inhibition, secondary | 10% of 450 active | Potency, µM (titrated, usually from 51.1 µM), for the others: at the top dose activity change, negative = inhibition, usual class: inhibitors | AID 1964100 | shares compounds with nsP2pro inh | cell-based CHIKV nsP2 protease reporter assay; also: nearly all actives have a fitted effect of over 70% in size
NSP2 full ctr = inhibits full-length CHIKV NSP2 enzyme. shares compounds with nsP2pro inh. Full-length CHIKV NSP2 protease enzymatic counterscreen. Potency, µM (doses to about 50.7 µM), for the others: at the highest dose activity change, negative = inhibition, most hits filed as inhibitors. 39% of 410 active. AID 1964101; also: nearly all actives have a fitted effect of over 65% in size
Furin counter = inhibits human furin in a CHIKV nsP2 protease selectivity counterscreen. Recombinant human furin enzymatic counterscreen, fluorogenic substrate. 6% of 410 active. shares compounds with nsP2pro inh. Potency, µM (titrated, usually from 50.6 µM), without a hit: top-dose activity change, negative = inhibition, hits mostly inhibitors
nsP2 NS23 pep = nsP2pro inhibition on native NS2/3 peptide substrate; shares compounds with nsP2pro inh; Purified CHIKV nsP2 protease, endogenous NS2/3 peptide cleavage; Potency, µM (top dose mostly 51 µM), inactives show at the top dose activity change, negative = inhibition, most hits filed as inhibitors; 34% of 410 active; AID 1964103; also: nearly all actives have a fitted effect of over 55% in size
Papain cs = papain protease inhibition, counterscreen for nsP2pro inhibitors; shares compounds with nsP2pro inh; purified papain protease activity, enzymatic inhibition; Potency, µM (doses to about 51 µM), for inactives: at the highest dose activity change, negative = inhibition, usual class: inhibitors; 5% of 410 active; AID 1964104
nsP2pro confirm = confirmation of CHIKV nsP2 protease inhibitors; shares compounds with nsP2pro inh; CHIKV nsP2 protease enzymatic activity, qHTS; Potency, µM (highest dose often 25.5 µM), for the others: at the highest dose activity change, negative = inhibition, actives largely listed as inhibitors; 43% of 410 active; AID 1964105; also: nearly all actives have a fitted effect of over 75% in size
HCV NS3 counter = inhibits HCV NS3/4A protease in an nsP2pro selectivity counterscreen; shares compounds with nsP2pro inh; HCV NS3/4A protease biochemical counterscreen; Potency, µM (highest dose often 50.9 µM), usual class: inhibitors; 20% of 410 active; AID 1964106; also: nearly all actives have a fitted effect of over 55% in size
Numbers without * were called inactive; i = inactive; ? = inconclusive; · = no result shown; [ ] = another dose, or the depositor's remark. The entries come from a sample that favours hits as a whole. Calls follow the shape of the full dose curve. % is scaled to controls: 0 for no effect and ±100 for the full control effect; potency is read from the fitted curve at half-maximal effect.

SMILES | nsP2pro inh | CHIKV nsP2 cell | NSP2 full ctr | Furin counter | nsP2 NS23 pep | Papain cs | nsP2pro confirm | HCV NS3 counter
NC(=O)CCC(N)C(=O)O (centres undefined) | -20%[2.68 µM] | · | · | · | · | · | · | ·
O=C(CSc1ncc(S(=O)(=O)c2ccc(Br)cc2)c(=O)[nH]1)NCc1ccccc1Cl | 26% | · | · | · | · | · | · | ·
N#Cc1ccc(COC[C@H]2O[C@@H](n3c(NCc4ccc(Cl)c(Cl)c4)nc4c(N)ncnc43)[C@H](O)[C@@H]2O)cc1 | -7% | · | · | · | · | · | · | ·
CCC(C)/C=C(C)/C=C/C1=CC2=CC(=O)C(C)(O)C(OC(C)=O)C2CO1 (centres undefined) | -2% | · | · | · | · | · | · | ·
C/C1=C\CCC2=C[C@@H](OC2=O)c2c(C)coc2C1 | 6% | · | · | · | · | · | · | ·
Cc1ccc(NC(=O)N2CCc3cc(S(=O)(=O)N4CCC(C)CC4)ccc32)cc1F | -19% | · | · | · | · | · | · | ·
CNC1CCN(C(Cc2cccc(-c3ccncc3)c2)C(=O)c2sc3c(F)ccc(F)c3c2Cl)CC1 (centres undefined) | · | ? | ? | -11% | -23% | -8% | 34% | i
OC1CC(c2cccc(F)c2)N(Cc2ccc(-c3ccn[nH]3)o2)C1 (centres undefined) | ? | -2% | -40% | -6% | ? | -7% | ? | i
Cc1cc(C)c(NC(=O)Cn2nnc(S(=O)(=O)c3ccc(C)c(C)c3)c2N)c(C)c1 | -28% | · | · | · | · | · | · | ·
CCOC(=O)C1=CN(CC(=O)Nc2ccccc2C(F)(F)F)S(=O)(=O)N=C1C | -7% | · | · | · | · | · | · | ·
CCOC(=O)c1c(NC(=O)c2nc(S(C)(=O)=O)ncc2Cl)sc(C(C)=O)c1C | ? | 3.7µM* | ? | -12% | 4.6µM* | -3% | -96% | ?
Oc1ccc(C(O)CNCCCCCCNCC(O)c2ccc(O)c(O)c2)cc1O (centres undefined) | ? | 91% | ? | 26µM* | -10% | -4% | 26% | i
COc1cccc(CNc2ccc(S(=O)(=O)Nc3cnc4ccccc4c3)cc2)c1O | i | · | · | · | · | · | · | ·
COc1ccc(CCn2c(=O)c3cccnc3n(CC(=O)Nc3cccc(C)c3)c2=O)cc1OC | -12% | · | · | · | · | · | · | ·
COCCOc1cnc2ccn([C@H](C)c3nnc4c(F)cc(-c5cnn(C)c5)cn34)c(=O)c2c1 | ? | 3% | -26% | -17% | -13% | 3% | ? | i
CC(=O)OC[C@@]12C(=O)C[C@@H](C)[C@]3(C[C@@H](c4ccoc4)OC3=O)[C@H]1CC[C@H](OC(C)=O)[C@]21CO1 | -20%[10 µM] | · | · | · | · | · | · | ·
Cc1ccc(CNC(=O)c2cn(C)c3ccc(S(=O)(=O)N4CCOCC4)cc3c2=O)cc1 | -9% | · | · | · | · | · | · | ·
COc1ccc(CC(=O)N2C[C@@H]3C[C@H](C2)c2c(-c4ccc(NC(C)=O)cc4)ccc(=O)n2C3)cc1 | -5% | · | · | · | · | · | · | ·
CCOc1ccc(Nc2oc(/C=C/c3cccc(OC)c3)nc2C#N)cc1 | -28% | · | · | · | · | · | · | ·
Cc1noc(C2CN(C(=O)c3cc(-c4ccco4)[nH]n3)CC2c2ccccc2)n1 (centres undefined) | 10µM* | 8% | 8.2µM* | -9% | ? | -13% | 9µM* | ?
Cc1ccc(OCCn2c(CCNC(=O)c3ccccc3N)nc3ccccc32)cc1 | 4.5µM* | 138% | 0.52µM* | 21µM* | 1.6µM* | -23% | 1µM* | 0.52µM*
CCCS(=O)(=O)NC[C@H]1C[C@@H]2CCN1C[C@@H]2c1cc(C(CC)CC)nc(-c2ccncc2)n1 | -12% | · | · | · | · | · | · | ·
O=C(CSc1nnc(-c2cccc(S(=O)(=O)N3CCCC3)c2)n1-c1ccccc1)Nc1ccc(C(=O)O)cc1 | 3% | · | · | · | · | · | · | ·
O=C(Cn1cc(SCc2c(F)cccc2Cl)c2ccccc21)N1CCCC1 | -26% | · | · | · | · | · | · | ·
O=C(Nc1cnc(N2CCN(c3ccccc3)CC2)c(C(=O)O)c1)c1cccs1 | 2.5µM* | -1% | 2.1µM* | ? | 6.5µM* | -12% | 5.7µM* | 2.9µM*
COc1ccc(C2=Nn3c(nnc3-c3ccccc3OC)SC2)cc1OCC1CC1 | i | · | · | · | · | · | · | ·
Cc1cc(O)c2c(c1)C(=O)c1cccc(O)c1C2=O | ? | 9% | ? | -4% | -8% | -6% | ? | i

Compound activity: PubChem BioAssay, National Center for Advancing Translational Sciences (NCATS)
